Bioassay records as filed in PubChem.
Sm TGR inh = S. mansoni TGR enzyme inhibition. Q962Y6. purified TGR, DTNB reduction, TNB absorbance 405 nm. Potency, µM (highest dose often 114 µM), most hits filed as inhibitors. 3% of 360,000 active. AID 485364; also: nearly all actives have a fitted effect of over 60% in size
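Kinetic colorimetric format: TGR-catalysed, NADPH-driven DTNB reduction monitored via TNB absorbance. Enzyme dispensed at 20 nM; compound exposure 15 min at room temperature before reaction start.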
AMA1-RON2 inh = inhibitors of Plasmodium falciparum AMA1-RON2 interaction; Potency, µM (highest dose often 58.2 µM), hits mostly inhibitors; AID 720542; AlphaScreen AMA1-biotinylated RON2 peptide binding; 0.2% of 360,000 active; also: nearly all actives have a fitted effect of over 45% in size
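AMA1 (3D7) with his tag at 25 nM final met compounds first, then biotinylated RON2 peptide at 25 nM; detection used donor plus acceptor beads, 10 µg/mL apiece, read by AlphaScreen after 30 min at room temperature.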
Pf growth 96h = P. falciparum growth inhibition at 96 hours. P. falciparum luciferase reporter growth, 96 h. 6.9% of 320,000 active. Potency, µM (doses to about 28.7 µM), usual class: inhibitors
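P. falciparum expressing integrated firefly luciferase, in erythrocytes at 2% hematocrit, 0.05% parasitemia, incubated with compounds 96 h at 37 C, 5% CO2. Growth inhibition read as loss of luminescence; two-generation exposure targets delayed-death apicoplast inhibitors.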
NS1 inh = blocks influenza NS1 protein function; 0.4% of 270,000 active; AID 2326; Potency, µM (series often up to 46.1 µM); calls by dose curve; also: actives are rising curves; nearly all actives have a fitted effect of over 50% in size
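S. cerevisiae expressing influenza A NS1, grown in glucose, washed, then diluted 1:100 into pH 6.0 -URA galactose medium with 23 nl compound. Growth recovery read as OD600; NS1-free strain serves as control.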
Pf growth 48h = inhibits P. falciparum growth in the first generation, 48 h; P. falciparum luciferase growth in erythrocytes, 48 h; Potency, µM (titrated, usually from 28.7 µM), actives largely listed as inhibitors; 5.9% of 310,000 active; AID 504832
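Read-out is firefly luciferase luminescence from an integrated reporter in P. falciparum, so falling signal marks reduced parasite growth. Infected erythrocytes were at 2% hematocrit and 0.1% parasitemia (final) in Albumax-supplemented RPMI 1640.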
A number is an active result; . = inactive; ? = inconclusive; / = no result given; [ ] = another dose, or the depositor's remark. An excerpt weighted towards active compounds, which were near 11% of everything screened. Unless noted, calls follow the shape of the dose curve; as a rule, active = well fitted curve in the direction sought with a large enough effect; inconclusive = small, poorly fitted or top-dose-only effect, or another doubt; inactive = no such curve, though single readings can be large; an effect the other way counts as inactive or inconclusive.

SMILES	Sm TGR inh	AMA1-RON2 inh	Pf growth 96h	NS1 inh	Pf growth 48h
O=C(COc1coc(CN2CCN(c3ccc(F)cc3)CC2)cc1=O)NCC1CCCO1 (stereo unspecified)	.	.	.	/	.
COc1ccc(CCNC(=O)Cn2c(=O)[nH]c3ccsc3c2=O)cc1OC	.	.	.	/	12µM
COc1ccc(Nc2nc(C)c3ccccc3n2)cc1	.	.	3.7µM	.	.
O=C(CNc1cc(S(=O)(=O)N2CCOCC2)ccc1N1CCOCC1)Nc1cccc(C(F)(F)F)c1	/	.	/	/	/
C=CC(=O)O	/	/	.	/	.
Cc1ccc(NC(=O)NC2OC(=O)c3ccccc32)cc1 (stereo unspecified)	/	.	/	/	/
CCOC(=O)c1c(C2CCN(C(=O)OCC)CC2)nc2ccccn12	.	.	5.22µM	.	/
CSCc1cc(N(C)C)nc(SCc2ccc(Cl)c(Cl)c2)n1	.	.	?	.	10µM
Cc1ccc(NC(=O)Cn2nc(C(=O)Nc3ccc(C)cc3)ccc2=O)cc1	.	.	13.1µM	.	.
Cc1cccc(N2CCN(C(=O)COc3ccc4c(C)cc(=O)oc4c3C)CC2)c1C	.	.	?	.	12µM
CCC1CCCCN1C(=O)Cn1c(=O)oc2cc(S(=O)(=O)N3CCCCC3)ccc21 (stereo unspecified)	.	/	/	/	/
COc1ccc(OCC(=O)Nc2ccc(N3CCN(C(=O)c4ccccc4)CC3)c(Cl)c2)cc1	.	.	.	.	8.28µM
Cc1onc(-c2ccccc2)c1CNC(=O)C1COc2ccccc2O1 (stereo unspecified)	.	.	?	.	13µM
CC(C)(C)[C@@H]1C=C(C(=O)N2CCN(Cc3ccc4c(c3)OCO4)CC2)O[C@H](OCc2ccc(CO)cc2)C1	.	.	12µM	.	10µM
COc1ccc(N2CCN(C(=O)c3ccccc3Br)CC2)c([N+](=O)[O-])c1	.	?	11.7µM	/	.[5.75 µM]
COc1cccc(C2CNC3(CCCC(C)C3)c3[nH]c4ccccc4c32)c1OC (stereo unspecified)	.	.	9.3µM	.	/
CCN1CCN(Cc2c(O)ccc3c(=O)c(-c4ccccc4OC)coc23)CC1	.	.	/	.	?
CCOC(=O)c1ccc(NC(=O)CN2C(=O)CN(C(C)=O)C2=S)cc1	.	.	.	?	.
Cc1ccc(NC(=O)CCNC(=O)Cn2ccc3ccccc3c2=O)cc1F	.	.	.	.	.
O=C(Cn1c2[n+](c3ccc(C(F)(F)F)cc31)CCCCC2)c1cccc([N+](=O)[O-])c1	.	.	13µM	/	15µM
COc1ccccc1CNS(=O)(=O)c1ccc(-n2cnnn2)c(OC)c1	.	.	9.3µM	.	.
O=C(CSc1ccc(Cl)cc1)NNC(=O)c1cccnc1	.	.	.	/	.
COC(=O)c1ccccc1NC(=S)N1CCN(c2ccccc2)CC1	.	.	.	.	.[0.00184 µM]
CCOC(=O)Cn1c(=O)oc2cc(S(=O)(=O)N3CCc4ccccc43)ccc21	.	.	13µM	.	/
COc1cccc(OC)c1C(=O)O/N=C(\N)c1ccncc1	.	.	11.7µM	.	?
SMILES	Sm TGR inh	AMA1-RON2 inh	Pf growth 96h	NS1 inh	Pf growth 48h
COc1ccc(CCNC(=O)CSc2nc(O)cc(=O)[nH]2)cc1OC	.	.	.	?	3.3µM
CCOc1ccccc1N1CC(C(=O)Nc2ccccc2CC)CC1=O (stereo unspecified)	.	.	.	.	.
O=C(CCc1ccc(O)c(O)c1)N/N=C/c1cc2c(cc1[N+](=O)[O-])OCO2	16µM	?	.	.	?
CN1CCN(CP(=O)(N2CCOCC2)N2CCOCC2)CC1	.	.	.	.	.
Cc1nc(Cl)cc(N/N=C/c2ccc(O)cc2O)n1	.	.	?	.	.
Cc1cc(C)c(NC(=O)Cn2nnc(C(=O)Nc3ccc(F)cc3F)c2N)c(C)c1	.	.	2.62µM	.	.
COc1ccc(C(=O)OC(C)C(=O)NC(C)CCc2ccccc2)c(OC)c1 (stereo unspecified)	.	.	.	.	.
CCC(C)C(=O)N1c2ccccc2C(=C2SC(C(=O)OC)=C(C(=O)OC)S2)C(=S)C1(C)C (stereo unspecified)	.	.	?	.	9.3µM
CC(C)c1ccc(C2(C)NC(=O)N(CC(=O)NC3CCCC(C)C3C)C2=O)cc1 (stereo unspecified)	.	.	?	/	?
Cc1cc(C(=O)CSc2nnc(C3CC3)n2C2CC2)c(C)n1C(C)C	.	.	.	/	?
O=C(N/N=C(\CC(=O)c1cccs1)C(F)(F)F)c1ccncc1	.	.	?	.	0.23µM
CCCN1CCC(NC(=S)Nc2ccc(S(N)(=O)=O)cc2)CC1	.	.	.	.	.
CCOCCc1nnc(NC(=O)C(=O)c2cc(C)n(-c3cccc(Cl)c3)c2C)s1	.	/	/	/	/
CN(C)S(=O)(=O)c1cccc(NC(=S)N/N=C/c2cccc(O)c2)c1	/	.	?	.	?
COc1ccc(-c2nnc(SCC(=O)Nc3ccccc3OC)o2)cc1	.	.	?	.	.
CCc1ccc(C(C(=O)NC2CCCCC2)N(C(=O)c2ccccn2)c2cccnc2)cc1 (stereo unspecified)	.	/	.	.	.
CCOC(=O)C1CCCN(S(=O)(=O)c2ccc3c(c2)CC(C)N3C(=O)C2CC2)C1 (stereo unspecified)	.	.	10.4µM	.	.
O=CNc1cc(-c2ccoc2)cn2c(-c3ccc(F)cc3)cnc12	/	.	/	/	/
OC(COc1ccc(OCC(O)CN2CCCCCC2)cc1)CN1CCCCCC1 (stereo unspecified)	.	.	.	.	?
O=C(Nc1cccc2ncccc12)c1cc(Br)ccc1Cl	.	.	?	.	.
CCOc1ccc(N(C(=O)c2cnsn2)C(C(=O)NC2CCCCC2)c2ccncc2)cc1 (stereo unspecified)	.	.	1.2µM	.	?
CC(Sc1nnc(-c2ccccc2)c(-c2ccccc2)n1)C(=O)NCC1CCCO1 (stereo unspecified)	/	.	/	/	/
COc1ccc(NC(=O)C[C@@H]2C(=O)N(c3ccc(OC)cc3)CC2(C)C)cc1	/	.	/	/	/
COc1cccc(Cn2c(=O)n(CC3CCC(C(=O)NC(C)C)CC3)c(=O)c3sccc32)c1 (stereo unspecified)	.	/	/	/	/
COc1ccc(-c2nnc(SCC(=O)NC(C)c3ccccc3)o2)cc1 (stereo unspecified)	.	.	10µM	.	.
SMILES	Sm TGR inh	AMA1-RON2 inh	Pf growth 96h	NS1 inh	Pf growth 48h
CCN(CC)c1ccc2cc(-c3nc(-c4cccs4)no3)c(=O)oc2c1	.	/	/	/	/
CCN(Cc1ccncc1)Cc1c(O)ccc2cc(Br)ccc12	1.8µM	.	6.6µM	/	5.9µM
Cc1ccc(N=Cc2cc3c(cc2[N+](=O)[O-])OCO3)cc1[N+](=O)[O-]	/	.	/	/	/
CCN1C(=O)c2cccc3c(S(=O)(=O)NCc4ccco4)ccc1c23	39.8µM	.	?	.	.
CCOc1cc(CNC2CCCC2)c(Cl)cc1OCC(=O)Nc1ccccc1	.	.	.	.	10µM
COc1ccc(CCn2c(=O)c3cccnc3n(CC(=O)Nc3c(C)cc(C)cc3C)c2=O)cc1OC	.	/	/	/	/
